# Rows were chosen to be rich in hits. Some 20% of all compounds tested hit in one or more screens of this group.
# Pf growth 96h: Primary qHTS for delayed death inhibitors of the malarial parasite plastid, 96 hour incubation | P. falciparum luciferase reporter growth, 96 h | Potency, µM (top dose mostly 28.7 µM), without a hit: at the highest dose activity change, negative = inhibition, most hits filed as inhibitors | hit rate 6.9% among 320,000 | AID 504834, 2011; note: potency is the fitted concentration of half-maximal effect; % is set by controls: 0 for no effect and ±100 for the full control effect
#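 Compounds incubated with erythrocytes infected by luciferase-expressing P. falciparum (2% hematocrit, 0.05% parasitemia final) for 96 hours, 37 C in 5% CO2. Growth inhibition scored as decreased luciferase luminescence.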
# Shiga toxin inh: A qHTS for Small Molecule Inhibitors of Shiga Toxin; Vero cells, Shiga toxin protein synthesis inhibition reporter; inhibition, % at 38.7 µM; hit rate 9.2% among 290,000; AID 2315, 2010; in the data active = inhibition mostly above about 28%, no sharp cut-off; inactive = mostly below about 43%; note: 0% is about no effect
# Cycloheximide cs: Cycloheximide Counterscreen for Small Molecule Inhibitors of Shiga Toxin. AID 2314, 2010. hit rate 12% among 300,000. cell reporter, cycloheximide protein synthesis inhibition counterscreen. max response, %; in the data active = max response mostly above about 13%, no sharp cut-off; inactive = mostly below about 14%; note: read at 38.3 µM for the half of the compounds with a filed dose; 0% is about no effect
# HCMV antiviral: qHTS Assay for inhibitors of the human cytomegalovirus (HCMV); HFF cells, HCMV-luciferase reporter, 72 h; stronger effect = lower value; activity change, negative = inhibition, % at 57.5 µM; hit rate 4.5% among 410,000; in the data active = activity change below about -60%; inconclusive = no clear call, values can overlap the other calls; inactive = above about -39%; note: % is set by controls: 0 for no effect and ±100 for the full control effect
#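 Inhibition of viral replication was scored as loss of reporter luminescence in HFFs infected with HCMV-luciferase (MOI 1 PFU/cell) for 72 h; compounds tested at 2 doses, normalized to buffer and Salinomycin controls.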
# Pf growth 48h: Primary qHTS for delayed death inhibitors of the malarial parasite plastid, 48 hour incubation; P. falciparum luciferase growth in erythrocytes, 48 h; Potency, µM (titrated, usually from 28.7 µM), inactives show top-dose activity change, negative = inhibition, actives largely listed as inhibitors; hit rate 5.9% among 310,000; AID 504832, 2011; note: potency is the fitted concentration of half-maximal effect; % is set by controls: 0 for no effect and ±100 for the full control effect
#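 Luciferase-expressing P. falciparum in infected erythrocytes (2% hematocrit, 0.1% parasitemia final) in RPMI 1640/0.5% Albumax were exposed to compound for 48 hours at 37 C, 5% CO2; growth read as luminescence.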
# * hit, by the source's call; ? = inconclusive; · = no result shown. Unless noted, calls come from the whole dose curve; as a rule, active = well fitted inhibition curve with a large enough effect; inconclusive = small, poorly fitted or top-dose-only effect, or another doubt; inactive = no such curve, though single readings can be large or run the other way.
SMILES,Pf growth 96h,Shiga toxin inh,Cycloheximide cs,HCMV antiviral,Pf growth 48h
CCN(CC)CCNC(=O)c1ccc(NC(=O)c2ccc(S(=O)(=O)N(C)c3ccccc3OC)cc2)cc1,·,·,·,-30,·
CCOc1ccc(/C=N/Nc2cc(N3CCOCC3)ncn2)c(O)c1,·,·,·,24,·
COc1ccc(-n2c(SCC3OCCO3)nc3c(sc(=S)n3-c3ccccc3)c2=O)cc1OC,-56%,-1,10,11,-19%
c1ccc(CNc2ccc3c(c2)ncn3C2CCCCC2)nc1,85%,46*,22*,?,?
COC(=O)C(NC(=O)OCc1ccccc1)(c1ccc(Br)cc1)C(Nc1ccccc1)c1ccccc1 (stereo unspecified),·,·,·,39,·
O=C(N/N=C\c1ccc(F)cc1)c1ccc(F)cc1,-10%,75*,47*,5,241%
Cc1nn(Cc2ccccc2)c(Cl)c1C(=O)OC(C)C(=O)Nc1ccc(F)cc1Cl (stereo unspecified),13µM*,-5,-1,-65*,?
Cc1ccc(-n2nc(-c3ccc(N)cc3)cc2N)cc1,?,61*,32*,-12,29%
CCCCOC(=O)c1ccc(NC(=O)c2c(Cl)ccc(Cl)c2OC)cc1,5.2µM*,2,-2,-25,-1%
CCc1ccc(C(=O)c2cn(CC(=O)Nc3ccc4c(c3)OCO4)c3ccc(CC)cc3c2=O)cc1,·,·,·,-88*,·
O=C(N/N=C/c1ccc(Br)o1)c1cc([N+](=O)[O-])cc([N+](=O)[O-])c1,21%,-6,-2,-36,-3%
CN(Cc1ccccc1)Cc1nc2c(c(=O)n(C)c(=O)n2C)n1CCc1ccccc1,·,·,·,-39,·
O=C(CSc1nc2ccccc2[nH]1)Nc1c(F)c(F)c(F)c(F)c1F,-21%,1,11,24,34%
CC(=O)Nc1cccc(/C(C)=N/NC(=O)c2cccc(S(=O)(=O)N3CCOCC3)c2)c1,12µM*,14,-1,-31,-2%
O=C(c1ccc([N+](=O)[O-])cc1)n1nc(-c2ccccc2)nc1NCc1ccccc1,0%,69*,47*,-7,-10%
Cc1ccc(NC(=O)c2c3c(nc4ccccc24)CCC3)cc1,0%,-7,-5,18,?
C=CCN=C1NN=C(c2cc(C)n(CC=C)c2C)CS1,-98%,10,28*,-88*,-74%
O=C(O)c1ccccc1-c1ccccc1C(=O)Nc1nc2ccccc2s1,-21%,6,4,0,?
Nc1c(Cl)cc(-c2cn(CCC(=O)O)c(=O)cn2)cc1Cl,·,·,·,22,·
CC1(C)CC(=O)c2cnc(NC(=O)CCc3ccccc3)nc2C1,·,-4,0,-1,8%
CCOc1ccc(CNS(=O)(=O)c2cc(-c3cc(C)no3)ccc2C)cc1OC,·,·,·,0,·
CC(=O)N[C@@H](Cc1c[nH]c2ccccc12)C(=O)NC1CC1,7%,-5,-2,-4,0%
Cc1ccccc1N=C1NC(=O)CS1,20%,-6,-10,3,9%
COc1ccc(S(=O)(=O)N2CCCCCC2)cc1C(=O)N(C)Cc1ccc(C(C)(C)C)cc1,13µM*,-13,0,-15,?
CCN(Cc1nc(-c2cccc(Cl)c2)no1)CC1CCCO1 (stereo unspecified),?,24,13*,-12,37%
O=C(Nc1ccccc1C(=O)NCc1ccccc1)c1ccco1,13µM*,13,-2,5,-23%
COc1ccc(NC(=O)COC(=O)c2cccn2C)cc1S(=O)(=O)N1CCCCC1,·,·,·,-69*,·
